CYP2C9 inh: blockers of cytochrome P450 2C9 activity – biochemical, luminescence, ADME assay, primary screen | 96,000 compounds, 20% hits | P11712 | CYP2C9 Supersomes, luciferin-H conversion | inhibition, % at 5 µM;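 active means blocking of liver enzyme CYP2C9 beyond about 50% at 5 µM, limit read from the data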
Target sequence (P11712 whole entry, looked up): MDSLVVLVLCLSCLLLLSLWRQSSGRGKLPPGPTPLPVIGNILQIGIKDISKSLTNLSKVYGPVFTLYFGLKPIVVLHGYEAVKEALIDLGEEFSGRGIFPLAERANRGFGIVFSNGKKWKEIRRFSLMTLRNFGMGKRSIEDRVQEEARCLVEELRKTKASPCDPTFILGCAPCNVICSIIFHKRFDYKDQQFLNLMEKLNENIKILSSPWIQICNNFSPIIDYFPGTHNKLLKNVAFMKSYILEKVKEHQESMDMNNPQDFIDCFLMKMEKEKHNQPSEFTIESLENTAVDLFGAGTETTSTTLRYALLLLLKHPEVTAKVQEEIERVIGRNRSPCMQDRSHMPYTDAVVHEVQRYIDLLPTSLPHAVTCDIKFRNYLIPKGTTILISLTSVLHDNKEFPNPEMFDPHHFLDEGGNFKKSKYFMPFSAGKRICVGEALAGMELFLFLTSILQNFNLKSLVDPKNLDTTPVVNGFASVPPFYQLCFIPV
MRP resist rev: reversal of MRP1-mediated doxorubicin resistance, primary screen, H69AR cells, doxorubicin co-treatment | H69AR cells + 2 uM doxorubicin, CellTiter-Glo, 72 h | differential viability (reversal), % at 10 µM | 85,000 compounds, 0.04% hits | AID 602, 2007;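 active means viability drop by adding the cancer drug above about 55%, with treated viability meeting a 40% cutoff, limit read from the data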;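 further: viability without doxorubicin minus viability with 2 µM doxorubicin for each compound; larger differential means the compound sensitizes cells more to doxorubicin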
CYP2C9 act: human CYP2C9 activators, primary screen, biochemical, luminescence; AID 1024, 2008; activation factor at 5 µM; recombinant CYP2C9, luciferin-H conversion; hits give high values; factor 1 = untreated enzyme, 0 = blocked; 96,000 compounds, 1.4% hits;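 active means activation factor of 2 or more for CYP2C9 at a 5 µM dose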;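 further: 0 = sulfaphenazole-blocked wells and 1 = vehicle-only wells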
CYP2C19 activ: human CYP2C19 activators, primary screen, biochemical, luminescence. recombinant CYP2C19, luciferin-H EGE luminescence; hits give high values; 0 = fully inhibited enzyme, 1 = untreated enzyme. activation factor at 5 µM. 96,000 tested, under 10 active;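 active means activation factor of at least 2 at 5 µM in the primary screen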;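 further: 0 = wells with 2.5 mM tranylcypromine and 1 = vehicle-only wells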
MRP-1 activ: H69AR viability gain despite doxorubicin, primary screen, MRP-1 activator project, H69AR cells, CellTiter-Glo; viability rescue; viability increase, % at 10 µM; 140,000 compounds, 0.61% hits;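 active means viability gain under doxorubicin at or above a set limit, the compound median plus 3 SD, cut at about 4.7% in these data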;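 further: MRP-1 overexpressing cells given doxorubicin 25 µM after compound pretreatment; 18-22 h compound pretreatment then 72 h with doxorubicin before readout; 0% = doxorubicin-only wells and 100% = vehicle-treated cells without doxorubicin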
CYP2C19 inhib: blockers of cytochrome P450 2C19 activity – biochemical, luminescence, ADME assay, primary screen; P33261; CYP2C19 Supersomes, luciferin-H EGE luminescence, 30 min; inhibition, % at 5 µM; 96,000 compounds, 21% hits; AID 778, 2007;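 active means CYP2C19 inhibition above a set limit at 5 µM in the primary screen, cut at about 50% in these data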;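 further: plate controls were negative control wells for no effect and 2.5 mM tranylcypromine positive control for full effect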
Numbers without * were called inactive. An excerpt weighted towards active compounds, which were near 21% of everything screened.

What do the screens show for `C(=N\n1cnnc1)/c1ccc(-c2ccccc2)cc1`?
CYP2C9 inh: 98.4*; MRP resist rev: 3.7; CYP2C9 act: 0; CYP2C19 activ: 0; MRP-1 activ: 0.1; CYP2C19 inhib: 98.9*

Results for CCN(Cc1ccccc1)C(=O)Cn1cc2c(n1)CCCC2 ?
CYP2C9 inh: 0.6; MRP resist rev: -7.0; CYP2C9 act: 1; CYP2C19 activ: 0.8; MRP-1 activ: -0.9; CYP2C19 inhib: 22.8

What do the screens show for `CCOC(=O)C(C)c1nc2ccccc2[nH]c1=O` (centres undefined)?
CYP2C9 inh: -7.6; MRP resist rev: 36.5; CYP2C9 act: 1.1; CYP2C19 activ: 0.9; MRP-1 activ: 0.0; CYP2C19 inhib: 10.8

Results for CN(C)c1ccc(N2C(=O)CC(Sc3ccccc3C(=O)O)C2=O)cc1 (centres undefined) ?
MRP-1 activ: -1.5

How did O=C(Nc1ccccc1)N1CCc2ccccc21 do in these assays?
MRP resist rev: -1.9; MRP-1 activ: -1.6

Results for O=C(Nc1nc2ccc(S(=O)(=O)N3CCCCC3)cc2s1)C1CCCO1 (centres undefined) ?
CYP2C9 inh: 77.4*; MRP resist rev: 10.9; CYP2C9 act: 0.2; CYP2C19 activ: 0.9; MRP-1 activ: -3.9; CYP2C19 inhib: 7.4

Results for Cc1ccc(S(=O)(=O)N2CCN(Cc3ccccc3C(F)(F)F)CC2)cc1 ?
CYP2C9 inh: 22.2; MRP resist rev: -1.2; CYP2C9 act: 0.8; CYP2C19 activ: 0.8; MRP-1 activ: 1.1; CYP2C19 inhib: 17.3

Results for O=C(Nc1c(-c2ccccc2)nc2ccccn12)c1ccco1 ?
CYP2C9 inh: 23.5; MRP resist rev: 14.9; CYP2C9 act: 0.8; CYP2C19 activ: 1; MRP-1 activ: -1.4; CYP2C19 inhib: 2.2

What do the screens show for `O=C(CSc1nc2cc([N+](=O)[O-])ccc2n1-c1ccc(F)cc1)NC1CCS(=O)(=O)C1` (centres undefined)?
MRP-1 activ: -3.1

What do the screens show for `CCOC(=O)N1CCC(NC(=O)C2CCCN(C(=O)c3cc4sccc4n3C)C2)CC1` (centres undefined)?
CYP2C9 inh: -67.0; MRP resist rev: -15.8; CYP2C9 act: 1.7; CYP2C19 activ: 1; MRP-1 activ: -0.9; CYP2C19 inhib: 4.7

What do the screens show for `O=C(CSc1nccn1-c1ccccc1)NCc1ccc2c(c1)OCO2`?
CYP2C9 inh: 98.5*; MRP resist rev: 3.1; CYP2C9 act: 0; CYP2C19 activ: 0; MRP-1 activ: -0.5; CYP2C19 inhib: 99.7*

What do the screens show for `CN(C)c1nc(OCCNC(=O)Nc2ccccc2)nc(N(C)C)n1`?
CYP2C9 inh: 46.6; MRP resist rev: -8.9; CYP2C9 act: 0.5; CYP2C19 activ: 0.3; MRP-1 activ: 1.5; CYP2C19 inhib: 73.4*

Results for CCOc1ccc(-c2nc(C#N)c(NCc3ccc4c(c3)OCO4)o2)cc1 ?
CYP2C9 inh: 27.6; MRP resist rev: -12.9; CYP2C9 act: 0.7; CYP2C19 activ: 1.1; MRP-1 activ: -1.2; CYP2C19 inhib: -11.8

How did N#CCC(CNc1ncc(C(F)(F)F)cc1Cl)OC(=O)c1cccc(C(F)(F)F)c1 (centres undefined) do in these assays?
CYP2C9 inh: 3.5; CYP2C9 act: 1; CYP2C19 activ: 0.4; MRP-1 activ: -0.8; CYP2C19 inhib: 62.6*

Results for CCNC(=O)NC(=O)C(C)OC(=O)C1CCN(S(=O)(=O)c2ccc(C)c(C)c2)CC1 (centres undefined) ?
MRP-1 activ: -1.2

What do the screens show for `O=C(Nc1ccc(-c2nnco2)cc1)c1ccccc1`?
CYP2C9 inh: 77.0*; MRP resist rev: 11.2; CYP2C9 act: 0.2; CYP2C19 activ: 0.2; MRP-1 activ: 1.9; CYP2C19 inhib: 83.4*

How did CCOC(=O)CCSc1nc(C)c2cc(C)ccc2n1 do in these assays?
CYP2C9 inh: 57.6*; MRP resist rev: 13.8; CYP2C9 act: 0.4; CYP2C19 activ: 0.2; MRP-1 activ: 0.0; CYP2C19 inhib: 78.4*

How did CCn1c(CNc2nc(-c3ccccc3)cs2)nnc1SCC(=O)NCc1ccccc1 do in these assays?
MRP resist rev: 2.5; MRP-1 activ: 0.1

What do the screens show for `Cc1nc(S(=O)(=O)c2cccc(Cl)c2)nc2c1CCC2`?
CYP2C9 inh: -173.1; CYP2C9 act: 2.7*; CYP2C19 activ: 0.9; MRP-1 activ: -2.8; CYP2C19 inhib: 9.7

What do the screens show for `O/C(=C\Sc1nnc(Cc2ccccc2)o1)c1ccc(Br)cc1`?
CYP2C9 inh: 92.6*; MRP resist rev: 7.1; CYP2C9 act: 0.1; CYP2C19 activ: 0.2; MRP-1 activ: -0.8; CYP2C19 inhib: 79.4*

What do the screens show for `CC(=O)N1CCc2cc(S(=O)(=O)Nc3cccc(C(F)(F)F)c3)ccc21`?
CYP2C9 inh: 71.0*; MRP resist rev: -14.0; CYP2C9 act: 0.3; CYP2C19 activ: 0; MRP-1 activ: -2.1; CYP2C19 inhib: 95.3*

Results for O=C(CSc1nc2ccccc2c(=O)n1-c1ccccc1Cl)Nc1cccc(S(=O)(=O)N2CCOCC2)c1 ?
MRP-1 activ: -2.1

Results for O=C1CC(c2ccc(F)c(Br)c2)C2=C(CCCC2=O)N1 (centres undefined) ?
CYP2C9 inh: 28.8; MRP resist rev: 2.1; CYP2C9 act: 0.7; CYP2C19 activ: 0.3; MRP-1 activ: 0.2; CYP2C19 inhib: 68.7*

What do the screens show for `Cc1cccc2nc(CSc3nnnn3-c3ccccc3)cn12`?
CYP2C9 inh: 37.4; MRP resist rev: 7.5; CYP2C9 act: 0.6; CYP2C19 activ: 0.2; MRP-1 activ: -0.6; CYP2C19 inhib: 84.2*

What do the screens show for `COC(=O)c1ccc(CSc2nc3ccc(S(=O)(=O)N4CCOCC4)cc3[nH]2)cc1`?
MRP-1 activ: 2.9

What do the screens show for `COC(=O)c1cccc(Nc2nc3ccccc3nc2C)c1`?
CYP2C9 inh: 44.4; MRP resist rev: -17.3; CYP2C9 act: 0.6; CYP2C19 activ: 0.9; MRP-1 activ: -1.9; CYP2C19 inhib: 13.5

What do the screens show for `CCOC(=O)CC(NC(=O)C(CC)c1ccccc1)c1ccccc1Cl` (centres undefined)?
MRP-1 activ: -0.7

Results for CCOc1cc(S(=O)(=O)Nc2ccc(Cl)cn2)ccc1F ?
CYP2C9 inh: 95.8*; MRP resist rev: -0.2; CYP2C9 act: 0; CYP2C19 activ: 0.7; MRP-1 activ: -0.9; CYP2C19 inhib: 28.7

How did Cn1nc(C(F)(F)F)c(C(=O)Nc2ccc(F)cc2F)c1Sc1cccc(Cl)c1 do in these assays?
CYP2C9 inh: 36.0; CYP2C9 act: 0.6; CYP2C19 activ: 0.5; MRP-1 activ: 1.8; CYP2C19 inhib: 53.5*

How did COc1cc(NC(=O)C(C)Oc2ccccc2)cc(OC)c1 (centres undefined) do in these assays?
CYP2C9 inh: 79.2*; MRP resist rev: 11.8; CYP2C9 act: 0.2; CYP2C19 activ: 0.1; MRP-1 activ: -3.6; CYP2C19 inhib: 85.5*

Results for CCOc1ccc(OCC)c(NC(=O)C2CCCN(S(=O)(=O)c3c(C)n[nH]c3C)C2)c1 (centres undefined) ?
CYP2C9 inh: 63.5*; MRP resist rev: -14.5; CYP2C9 act: 0.4; CYP2C19 activ: 0.5; MRP-1 activ: -4.1; CYP2C19 inhib: 45.4

Screening data: PubChem BioAssay, several laboratories
